Screens as filed in PubChem BioAssay.
In the library only some 19% were active in any assay of this set; here they are far more common.
HT1080 IDH1KD tx = toxicity to HT-1080 IDH1 knockdown cells (counter line); hit rate 2% among 360,000; HT-1080 IDH1 knockdown viability, ATP luminescence, 48 h; Potency, µM (top dose mostly 46.1 µM), actives largely listed as cytotoxic
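CellTiter-Glo luminescence after 48 h compound exposure at 37 degrees C of IDH1-knockdown HT-1080 cells in 5% FBS RPMI. %Activity scaled between DMSO wells and cell-free media wells, with curves fitted and assigned curve classes.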
IL1B secr inh = inflammasome signaling inhibition, IL-1 beta readout; THP-1 LPS/ATP IL-1B secretion, AlphaLISA, 16 h; stronger effect = lower value; activity change, % at 57.5 µM; hit rate 4.7% among 360,000; AID 743279; in the data active means activity change below about -50%; inconclusive means mostly about -30% to -49%
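THP-1 cells pretreated 1 hr with compounds (up to 57.5 uM final), then stimulated with LPS (250 ng/mL final) plus ATP (1.25 mM final); secreted IL-1B measured by AlphaLISA after 16 hr, decreased signal indicating inhibition.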
HT1080NT lethal = kills 2HG-producing HT-1080-NT fibrosarcoma cells | Potency, µM (highest dose often 46.1 µM), most hits filed as cytotoxic | hit rate 1.6% among 360,000 | HT-1080-NT fibrosarcoma viability, CellTiter-Glo ATP luminescence, 48 h;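 further: NT is the 2HG producing partner of a matched IDH1 knockdown line; nearly all actives have a fitted effect of over 55% in size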
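Read-out is CellTiter-Glo luminescence after 10 minutes at room temperature, following 48 hours' compound treatment of HT-1080-NT cells (750 cells/well, RPMI, 5% FBS, 37 degrees C).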
TDP1 cell noCPT = qHTS for Inhibitors of human tyrosyl-DNA phosphodiesterase 1 (TDP1): qHTS in cells in absence of CPT. DT40 Tdp1-/- hTDP1 cells, no CPT, ATP luminescence, 48 h. Potency, µM (titrated, usually from 46.2 µM), usual class: inhibitors. hit rate 15% among 420,000; further: nearly all actives have a fitted effect of over 55% in size
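DT40 Tdp1-/-;hTDP1 cells, no CPT (DMSO vehicle only), 400 cells/well; compounds pin-transferred; ≥48 hr, 37 °C; CellTiter-Glo 30 min RT dark, luminescence read.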
TDP1 cell CPT = growth inhibition of DT40 Tdp1-/-;hTDP1 cells with camptothecin (screen for TDP1 inhibitors); hit rate 12% among 420,000; chicken DT40 Tdp1-/-;hTDP1 cells + 20 nM CPT, ATP luminescence, 48 h; AID 686979; Potency, µM (top dose mostly 46.2 µM), usual class: inhibitors; further: nearly all actives have a fitted effect of over 55% in size
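Chicken DT40 Tdp1-/- cells stably complemented with human TDP1 were seeded at 400 cells/well in medium containing 20 nM camptothecin, exposed to pin-transferred compounds, and grown at 37 °C for at least 48 hr. Viability was read as ATP luminescence.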
Numbers stand for hits; - = inactive; ? = inconclusive; . = not tested or not shown; [ ] = dose if it differs, or a comment. Unless noted, the call rests on the fitted dose curve; in most records, active means well fitted curve in the direction sought with a large enough effect; inconclusive means small, poorly fitted or top-dose-only effect, or another doubt; inactive means no such curve, though single readings can be large; an effect the other way counts as inactive or inconclusive.

SMILES	HT1080 IDH1KD tx	IL1B secr inh	HT1080NT lethal	TDP1 cell noCPT	TDP1 cell CPT
O=C(NNC(=O)C1CCC1)c1ccc(F)cc1	-	-	-	-	-
COc1cc(C(=O)Nc2ccncc2)c([N+](=O)[O-])cc1OC	-	-	-	-	-
COC(=O)C1=CO[C@@H](O[C@@H]2O[C@H](CO)[C@@H](O)[C@H](O)[C@H]2O)C2C1CC(O)O[C@H]2C (stereo not given in full)	-	-	-	-	-
CCOc1ccccc1C(=O)Nc1nc2c(s1)CC(C)CC2 (stereo not given)	.	.	.	21µM	?
COc1ccc(-c2nnc(SCc3cc(C)ccc3C)n2N)cc1	-	-	-	?	-
COc1ccc(C2CC(=O)c3cc(-c4nc(-c5ccc(Cl)cc5)cs4)c(=O)[nH]c3C2)cc1 (stereo not given)	.	.	.	-	-
COc1cccc(Nc2nc(NCC3CCCO3)c3ccccc3n2)c1 (stereo not given)	?	-122	-	5.2µM	6.5µM
CC1Cc2cc(S(=O)(=O)N(C)c3ccc(Br)cc3)ccc2N1C(=O)C1CC1 (stereo not given)	.	.	.	23µM	23µM
N#CC1=C(N)N(c2ccccc2)C2=C(C(=O)CCC2)C1c1ccsc1 (stereo not given)	?	-	11µM	-	-
CCOc1ccc(S(=O)(=O)Nc2cccc(C(=O)N3CCN(c4cccc(OC)c4)CC3)c2)cc1	-	-	-	18µM	23µM
Cc1ccc(-n2nc3c([n+]2[O-])CCc2c-3no[n+]2[O-])cc1	-	-78	-	16µM	?
CC(C)CC(=O)OCc1cn(-c2ccccc2)nn1	-	-	-	-	-
O=C(Cc1ccc([N+](=O)[O-])cc1)N1CCCCCC1	-	-	-	?	-
Cc1cccc(C)c1NC(=O)C1(C)CN(S(C)(=O)=O)CC(=O)N1Cc1ccc2c(c1)OCO2 (stereo not given)	-	-	-	-	-
Cc1ccccc1-n1c(SCC(N)=O)nc2sc(-c3ccccc3)cc2c1=O	-	-	-	18.4µM	?
CCN1C[C@@H]2[C@@H]3C(=O)N(C)C(=O)[C@@H]3[C@](CC)(C1=O)N2C(=O)c1ccc(C(C)(C)C)cc1	-	-	-	-	-
O=C(CCc1nnc(-c2ccsc2)o1)N1CCCCC1CCn1ccnc1 (stereo not given)	-	-	-	-	-
COc1ccc(-c2cn3c(C)c(C(=O)Nc4cccc(NC(C)=O)c4)sc3n2)cc1	-	-	-	-	?
CCOC(=O)c1cn2nc(-c3ccc(OCC)cc3)cc2nc1C1CCN(C(=O)OC(C)(C)C)CC1	-	-	-	16µM	?
Cc1cc(S(=O)(=O)Nc2cc3c(cc2N2CCOCC2)n(C)c(=O)c(=O)n3C)ccc1F	.	.	.	-	-
Cc1ccc(NC(=S)N2CCC(c3nc4ccccc4s3)CC2)cc1C	-[9.24 µM]	-65	?	?	?
Cc1onc(-c2ccccc2Cl)c1C(=O)OCn1nnc2ccccc2c1=O	-	?	-	15.8µM	18.4µM
Cc1cccc(C(C)C)c1NC(=O)C1CCCN1S(=O)(=O)c1cccc2nsnc12 (stereo not given)	.	.	.	14.6µM	23.1µM
C=C1CCC[C@]2(C)C[C@H]3OC(=O)C(CNCC(C)C)[C@H]3CC12 (stereo not given in full)	?	-69	?	16µM	?
Cc1cc(C)nc(/N=C(\N)Nc2cc([N+](=O)[O-])ccc2C)n1	-	.	-	-	?
SMILES	HT1080 IDH1KD tx	IL1B secr inh	HT1080NT lethal	TDP1 cell noCPT	TDP1 cell CPT
CCn1c(=O)n(CC)c2cc(N3CCCC3)c(NC(=O)c3ccc(C)c([N+](=O)[O-])c3)cc21	-	-	-	7.3µM	6.5µM
COc1ccc(N2CCN(C(=O)CSc3nnc4c(C)cc5cc(C)ccc5n34)CC2)cc1	-	-	-	?	?
OC(CNCC(c1ccc(Cl)cc1Cl)c1c[nH]c2ccccc12)c1ccccc1 (stereo not given)	7.31µM	-103.4	20.6µM	13µM	?
COc1ccc(-c2nc3ccccn3c2NCc2ccc3c(c2)OCO3)cc1	-	-	-	?	-
COc1ccc2[nH]c(=O)c(CN(Cc3ccc4c(c3)OCO4)C(C)=O)cc2c1	-	-	-	-	?
CCCCN(C(=O)CCC(=O)Nc1cc(C)on1)C(C(=O)NC1CCCC1)c1ccccc1C (stereo not given)	-	-	-	?	?
COc1ccccc1-c1nnc(C2CCN(S(=O)(=O)c3cccc([N+](=O)[O-])c3)CC2)o1	-	-	-	21µM	?
COc1ccc(C(=O)NC(=S)NNC(=O)c2ccco2)cc1	?	-	-	20.6µM	18.4µM
Cc1ccc(N=C2NC(=O)/C(=C/C=C/c3ccco3)S2)cc1	-	-	-	23.1µM	?
CCOc1ccccc1NC(=O)NCc1ccco1	-	-	-	-	-
CCc1nnc(NC(=O)CSc2nccn2-c2cc(C)cc(C)c2)s1	-	-	-	16µM	23µM
COC(=O)c1ccccc1NC(=O)c1nc(S(=O)(=O)Cc2ccccc2F)ncc1Cl	.	.	.	?	-
O=C(Nc1ccc2nc(SCC(=O)N3CCOCC3)sc2c1)c1cccc(Br)c1	.	.	.	8.2µM	13µM
CCCCn1cc(S(=O)(=O)c2ccc(C)c(C)c2)c(=O)c2cc(F)c(N(CC)CC)cc21	.	.	.	8.2µM	7.31µM
COc1ccccc1C(=O)NC(=O)CSc1nnnn1C	-	-	-	-	-
CCCCOc1c(Br)cc(/C=C2\N=C(C)OC2=O)cc1OCC	-	-	-	?	13µM
Cc1ccc(NC(=O)CSc2nc3c(c(=O)[nH]2)CN(Cc2ccc(F)cc2)CC3)cc1C	-	-	-	?	?
COc1cc2nc(CSc3nc(-c4ccc(F)cc4)cs3)[nH]c(=O)c2cc1OC	-	-	-	?	15µM
CN(C)c1ccc(C2Nc3ccccc3C(=O)N2NS(C)(=O)=O)cc1 (stereo not given)	-	?	-	-	-
CC(C)(C)OC(=O)NN1CC(=O)N2Cc3[nH]c4ccccc4c3C[C@H]2C1=O	-	-	-	-	-
CCSC1=NC(C)(C)C=C(/C=C/c2ccc(Cl)cc2Cl)N1	?	-93	16µM	16µM	?
CC(C)CN(Cc1cc(=O)oc2cc3c(cc12)CCCC3)CC(C)C	-	-	-	20.6µM	?
